Assay results published in PubChem BioAssay (Tox21).
Where “and” joins values, the source holds several entries; their conditions need not be identical. Identical values can stand only once. Results filed as inconclusive are left out. Some compounds were tested as several samples or in several runs, with calls that do not always agree. Calls of active or inactive are those of the source. Unless noted, calls follow the shape of the dose curve; as a rule, active = well fitted curve in the direction sought with a large enough effect in the repeat runs; inconclusive = weak or mixed curves; inactive = no such curve, though single readings can be large; an effect the other way counts as inactive or inconclusive.

Assays:
[1] = qHTS assay to test for compound auto fluorescence at 535 nm (green) in HEK293 cells (AID 720680)
[2] = qHTS assay to test for compound auto fluorescence at 460 nm (blue) in HEK293 cell free culture (AID 720681)
Method in brief: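 Blue fluorescence (Ex 405/Em 460 nm, triamterene-equivalent) was read immediately after pin transfer of compound or DMSO into medium (DMEM, 10% FBS) without cells.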

[3] = qHTS assay to test for compound auto fluorescence at 535 nm (green) in HEK293 cell free culture (AID 720682)
Method in brief: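 DMEM + 10% FBS, cell-free; cpd or DMSO pinned in; Ex485/Em535 read; output as fluorescein-equivalent signal.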

[4] = qHTS assay to test for compound auto fluorescence at 590 nm (red) in HEK293 cell free culture (AID 720683)
Method in brief: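 Red-channel autofluorescence of compounds in culture medium (DMEM, 10% FBS), no cells, measured at 540/590 nm. Rose Bengal sodium is the reference fluorophore for equivalence.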

[5] = qHTS assay to test for compound auto fluorescence at 590 nm (red) in HepG2 cell free culture (AID 720684)
Method in brief: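 Plate contents were MEM with 10% FBS plus test compound or DMSO, no cells. Fluorescence was recorded with 540 nm excitation and 590 nm emission.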

[6] = qHTS assay to test for compound auto fluorescence at 460 nm (blue) in HepG2 cell free culture (AID 720685)
Method in brief: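 Compound (23 nL) or DMSO pinned into cell-free MEM with 10% FBS; blue fluorescence read at 405/460 nm excitation/emission, expressed as auto-fluorescence equivalency to triamterene.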

[7] = qHTS assay to test for compound auto fluorescence at 460 nm (blue) in HepG2 cells (AID 720687)
Method in brief: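 Blue-channel autofluorescence (Ex/Em 405/460 nm, triamterene-equivalent) was measured after 1 hr compound exposure at 37 C, 5% CO2. Cells were HepG2, plated overnight at 37 C in MEM plus 10% FBS.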

[8] = qHTS assay to identify small molecule antagonists of the glucocorticoid receptor (GR) signaling pathway - cell viability counter screen (AID 720693); also: nearly all actives have a fitted effect of over 55% in size
[9] = qHTS assay for identifying genotoxic compounds that show differential cytotoxicity against isogenic chicken DT40 cell lines with known DNA damage response pathways - wild type cell line (AID 743012); also: nearly all actives have a fitted effect of over 60% in size; also: potency is read from the fitted curve at half-maximal effect
Method in brief: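 Quantitative HTS on parental DT40 cells: 40 h compound treatment at 37 C/5% CO2, with viability then determined by CellTiter-Glo luminescence. Values serve as the DNA repair-proficient reference for differential cytotoxicity.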

[10] = qHTS assay for identifying genotoxic compounds that show differential cytotoxicity against isogenic chicken DT40 cell lines with known DNA damage response pathways - Rev3 mutant cell line (AID 743014); also: nearly all actives have a fitted effect of over 55% in size; also: potency is read from the fitted curve at half-maximal effect
[11] = qHTS assay for identifying genotoxic compounds that show differential cytotoxicity against isogenic chicken DT40 cell lines with known DNA damage response pathways - Rad54/Ku70 mutant cell line (AID 743015); also: nearly all actives have a fitted effect of over 60% in size; also: potency is read from the fitted curve at half-maximal effect
[12] = qHTS assay to identify small molecule antagonists of the androgen receptor (AR) signaling pathway - cell viability counter screen (AID 743033; also: nearly all actives have a fitted effect of over 45% in size; also: potency is read from the fitted curve at half-maximal effect)
[13] = qHTS assay to identify small molecule antagonists of the androgen receptor (AR) signaling pathway using the MDA cell line - cell viability counter screen (AID 743041; also: nearly all actives have a fitted effect of over 45% in size)
Method in brief: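 R1881-driven MDA-kb2 AR-luc cells, 3,000/well, were dosed with library compounds for 16 h; cell health came from CellTiter-Fluor fluorescence in the reporter wells.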

[14] = biological target: Glucocorticoid receptor (Homo sapiens) (UniProt P04150); test: qHTS assay to identify small molecule antagonists of the glucocorticoid receptor (GR) signaling pathway (AID 720692; active = well fitted inhibition curve with a large enough effect in the signal ratio in the repeat runs, not every such curve was filed as active; the % refers to the signal ratio)
Method in brief: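 Fluorescence from cleaved LiveBLAzer B/G FRET substrate reports GRE-driven beta-lactamase in HeLa cells; compounds are tested against 5 nM dexamethasone (final) over 18 h at 37 C, substrate incubation 2 h at room temperature.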

[15] = qHTS assay to test for compound auto fluorescence at 535 nm (green) in HepG2 cell free culture (AID 720686)
[16] = biological target: Androgen receptor (Homo sapiens) (UniProt P10275); test: qHTS assay to identify small molecule antagonists of the androgen receptor (AR) signaling pathway (AID 743035; active = well fitted inhibition curve with a large enough effect in the signal ratio in the repeat runs, not every such curve was filed as active; the % refers to the signal ratio)
Method in brief: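 Cell line: GeneBLAzer AR-UAS-bla GripTite (HEK293). Stimulus: R1881 added after compound. Exposure: 16 h, 37C, 5% CO2. Readout: LiveBLAzer B/G FRET fluorescence after 2 h at room temperature.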

[17] = biological target: Androgen receptor (Homo sapiens) (UniProt P10275); test: qHTS assay to identify small molecule agonists of the androgen receptor (AR) signaling pathway (AID 743036; active = well fitted activation curve with a large enough effect in the signal ratio in the repeat runs, with a control signal flat, not every such curve was filed as active; the % refers to the signal ratio)
Method in brief: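 Screening used 2,000 AR-bla HEK293 cells per well, treated 16 h at 37C with test compounds in DMSO alongside positive and DMSO-only controls; beta-lactamase activity was then read by LiveBLAzer B/G FRET fluorescence after 2 h at room temperature.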

[18] = biological target: Androgen receptor (Homo sapiens) (UniProt P10275); test: qHTS assay to identify small molecule agonists of the androgen receptor (AR) signaling pathway using the MDA cell line (AID 743040; also: nearly all actives have a fitted effect of over 20% in size); conditions: MDA-kb2 AR-luc cells, MMTV luciferase, 16 h, stronger effect = higher value
Method in brief: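 After a 5 h incubation at 37C and 0% CO2, MDA-kb2 reporter cells were dosed with compounds in DMSO and kept 16 h under the same conditions. Luciferase activity was then read as luminescence with ONE-Glo.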

[19] = biological target: Androgen receptor (Homo sapiens) (UniProt P10275); test: qHTS assay to identify small molecule antagonists of the androgen receptor (AR) signaling pathway using the MDA cell line (AID 743042; also: nearly all actives have a fitted effect of over 55% in size)
Method in brief: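 Antagonist mode: compounds plus R1881 agonist added to MDA-kb2 AR-luc cells, incubated 16 h at 37C. Luciferase reporter luminescence quantified, with multiplexed CellTiter-Fluor readout for cell viability.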

[20] = biological target: Glucocorticoid receptor (Homo sapiens) (UniProt P04150); test: qHTS assay to identify small molecule agonists of the glucocorticoid receptor (GR) signaling pathway (AID 720691; active = well fitted activation curve with a large enough effect in the signal ratio in the repeat runs, not every such curve was filed as active; the % refers to the signal ratio)
Method in brief: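 Beta-lactamase reporter activity, read as fluorescence intensity, was measured in GR-bla HeLa cells exposed to compounds for 18 h at 37 C and then loaded with LiveBLAzer B/G FRET substrate for 2 h at room temperature.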
% is scaled to controls: 0 for no effect and ±100 for the full control effect.

Chain of Glucocorticoid receptor (Homo sapiens) (P04150 whole entry, looked up): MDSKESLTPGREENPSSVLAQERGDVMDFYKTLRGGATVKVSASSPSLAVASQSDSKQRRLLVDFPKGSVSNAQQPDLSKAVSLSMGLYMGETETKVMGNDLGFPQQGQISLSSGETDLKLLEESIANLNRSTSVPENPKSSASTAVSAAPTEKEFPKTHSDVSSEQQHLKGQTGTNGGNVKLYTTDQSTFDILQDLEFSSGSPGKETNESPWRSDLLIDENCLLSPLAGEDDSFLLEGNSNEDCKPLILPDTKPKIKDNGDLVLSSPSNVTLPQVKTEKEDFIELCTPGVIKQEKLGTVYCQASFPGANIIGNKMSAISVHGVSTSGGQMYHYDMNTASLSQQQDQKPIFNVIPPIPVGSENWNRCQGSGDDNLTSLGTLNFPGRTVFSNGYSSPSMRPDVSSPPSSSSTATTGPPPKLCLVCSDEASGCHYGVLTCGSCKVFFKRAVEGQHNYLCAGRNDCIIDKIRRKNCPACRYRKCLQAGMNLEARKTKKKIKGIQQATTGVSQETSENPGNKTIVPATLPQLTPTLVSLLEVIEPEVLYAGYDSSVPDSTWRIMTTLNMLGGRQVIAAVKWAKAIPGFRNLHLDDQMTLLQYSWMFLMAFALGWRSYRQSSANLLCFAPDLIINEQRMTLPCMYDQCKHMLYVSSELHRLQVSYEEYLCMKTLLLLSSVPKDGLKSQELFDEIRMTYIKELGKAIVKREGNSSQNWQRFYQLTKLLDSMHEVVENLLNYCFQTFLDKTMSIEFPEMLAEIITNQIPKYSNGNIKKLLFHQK
Chain of Androgen receptor (Homo sapiens) (P10275 whole entry, looked up): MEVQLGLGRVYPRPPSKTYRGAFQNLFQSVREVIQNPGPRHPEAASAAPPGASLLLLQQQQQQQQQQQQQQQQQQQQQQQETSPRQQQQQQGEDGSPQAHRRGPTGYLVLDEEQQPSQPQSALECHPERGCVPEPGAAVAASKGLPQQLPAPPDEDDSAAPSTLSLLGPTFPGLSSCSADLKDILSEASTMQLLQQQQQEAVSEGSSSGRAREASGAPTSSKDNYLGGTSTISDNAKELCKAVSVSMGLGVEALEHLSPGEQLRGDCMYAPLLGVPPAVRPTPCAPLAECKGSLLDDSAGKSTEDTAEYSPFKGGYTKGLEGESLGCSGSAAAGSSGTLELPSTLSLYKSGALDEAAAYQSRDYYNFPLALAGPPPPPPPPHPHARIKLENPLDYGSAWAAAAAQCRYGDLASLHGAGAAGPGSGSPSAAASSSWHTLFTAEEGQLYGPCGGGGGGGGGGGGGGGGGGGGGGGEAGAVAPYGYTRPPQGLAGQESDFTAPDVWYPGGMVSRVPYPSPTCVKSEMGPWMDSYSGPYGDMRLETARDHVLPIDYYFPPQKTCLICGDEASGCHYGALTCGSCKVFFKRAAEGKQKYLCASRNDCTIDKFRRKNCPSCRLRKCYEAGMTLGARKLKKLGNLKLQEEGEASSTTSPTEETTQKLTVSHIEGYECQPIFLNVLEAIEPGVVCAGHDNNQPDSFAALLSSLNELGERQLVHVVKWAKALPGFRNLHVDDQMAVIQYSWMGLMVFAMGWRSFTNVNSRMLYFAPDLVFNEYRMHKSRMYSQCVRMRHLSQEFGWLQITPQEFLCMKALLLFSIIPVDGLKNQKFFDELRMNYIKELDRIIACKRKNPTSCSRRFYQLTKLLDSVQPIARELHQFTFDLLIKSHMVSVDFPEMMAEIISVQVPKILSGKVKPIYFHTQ

O=C1OC(=O)c2c(Cl)c(Cl)c(Cl)c(Cl)c21
inactive: outcome [1] | Potency [2] | outcome [3] | outcome [4] | outcome [5] | Potency [6] | Potency [7] | Potency [8] | Potency [9] | Potency [10] | Potency [11] | Potency [12] | Potency [13]

CC(=O)OC[C@H]1O[C@@](COC(C)=O)(O[C@H]2O[C@H](COC(C)=O)[C@@H](OC(C)=O)[C@H](OC(C)=O)[C@H]2OC(C)=O)[C@@H](OC(C)=O)[C@@H]1OC(C)=O
inactive: outcome [1] | Potency [2] | outcome [3] | outcome [4] | outcome [5] | Potency [6] | Potency [7] | Potency [14] | Potency [8] | Potency [9] | Potency [10] | Potency [11] | Potency [12] | Potency [13]

CC(C)(CO)CO
inactive: outcome [1] | Potency [2] | outcome [3] | outcome [4] | outcome [5] | outcome [15] | Potency [7] | Potency [14] | Potency [8] | Potency [9] | Potency [10] | Potency [11] | Potency [12] | Potency [16] | Potency [17] | activity change ([18]; at 70.3 µM (top of the series)) 0.0392% and -0.381% | Potency [13] | Potency [19]

CCCN(CCC)C(=O)SCC
inactive: outcome [1] | Potency [2] | outcome [3] | outcome [4] | outcome [5] | outcome [15] | Potency [7] | outcome [20] | Potency [14] | Potency [8] | Potency [9] | Potency [10] | Potency [11] | Potency [12] | Potency [16] | Potency [17] | activity change ([18]; at 70.3 µM (top of the series)) 1.01% | activity change ([18]; at 95 µM (top of the series)) -1.98% | Potency [13] | Potency [19]

CC(COCC(C)OC(=O)c1ccccc1)OC(=O)c1ccccc1 (stereo not given)
inactive: outcome [1] | Potency [2] | outcome [3] | outcome [4] | outcome [5] | Potency [7] | outcome [20] | Potency [14] | Potency [8] | Potency [10] | Potency [12] | Potency [13]
active: Potency [11] 61.1 µM

CCOC(=O)c1ccc(O)cc1
inactive: outcome [1] | Potency [2] | outcome [3] | outcome [4] | outcome [5] | outcome [15] | Potency [7] | Potency [14] | Potency [8] | Potency [9] | Potency [10] | Potency [11] | Potency [12] | Potency [13]

CC(C=O)Cc1ccc(C(C)(C)C)cc1 (stereo not given)
inactive: outcome [1] | Potency [2] | outcome [3] | outcome [4] | Potency [6] | outcome [15] | Potency [7] | outcome [20] | Potency [14] | Potency [8] | Potency [9] | Potency [10] | Potency [11] | Potency [12] | Potency [16] | Potency [17] | activity change ([18]; at 70.3 µM (top of the series)) -2.03% and -1.92% | Potency [13] | Potency [19]

CC(=O)OCc1ccc2c(c1)OCO2
inactive: outcome [1] | Potency [2] | outcome [3] | outcome [4] | outcome [5] | Potency [7] | outcome [20] | Potency [14] | Potency [8] | Potency [9] | Potency [10] | Potency [11] | Potency [12] | Potency [13]

CN=C(NC#N)NCCSCc1nc[nH]c1C
inactive and 54 µM (active): Potency [10]
inactive: outcome [1] | Potency [2] | outcome [3] | outcome [4] | outcome [5] | Potency [6] | Potency [7] | Potency [8] | Potency [9] | Potency [12] | Potency [13]
inactive and 13.6 µM (active): Potency [11]

CCCOCC(C)O (stereo not given)
-0.141% (active) and -0.54% (inactive): activity change ([18]; at 70.3 µM (top of the series))
inactive: outcome [1] | Potency [2] | outcome [3] | outcome [4] | outcome [5] | outcome [15] | Potency [7] | Potency [8] | Potency [9] | Potency [10] | Potency [11] | Potency [12] | Potency [16] | Potency [17] | Potency [13] | Potency [19]

NC(=O)c1ncn([C@@H]2O[C@H](CO)[C@@H](O)[C@H]2O)n1
active: Potency [9] 668 nM and 5.12 µM | Potency [10] 750 nM and 1.62 µM | Potency [11] 1.68 µM and 4.07 µM
inactive: outcome [1] | Potency [2] | outcome [3] | outcome [4] | outcome [5] | outcome [15] | Potency [7] | Potency [14] | Potency [8] | Potency [12] | Potency [13]

O=C(Cl)c1ccc(C(=O)Cl)cc1
inactive: outcome [1] | Potency [2] | outcome [3] | outcome [4] | outcome [5] | outcome [15] | Potency [7] | Potency [14] | Potency [8] | Potency [9] | Potency [10] | Potency [11] | Potency [12] | Potency [13]

CC(=O)OCCC(C)C
inactive: outcome [1] | Potency [2] | outcome [3] | outcome [4] | outcome [5] | outcome [15] | Potency [7] | Potency [14] | Potency [8] | Potency [9] | Potency [10] | Potency [11] | Potency [12] | Potency [13]

CC(CN1c2ccccc2Sc2ccccc21)N(C)C (stereo not given)
inactive: outcome [1] | Potency [2] | outcome [3] | outcome [4] | outcome [5] | outcome [15] | Potency [7] | Potency [8]
inactive and 44.1 µM (active): Potency [12]
active: Potency [9] 21.1 µM and 55 µM and 54.5 µM | Potency [10] 26.6 µM and 27.6 µM and 24.3 µM | Potency [11] 26.6 µM and 30.9 µM and 54.5 µM

CC1(C)C(=O)N(Cl)C(=O)N1Cl
inactive: outcome [1] | Potency [2] | outcome [3] | outcome [4] | outcome [5] | outcome [15] | Potency [7] | Potency [14] | Potency [8] | Potency [9] | Potency [10] | Potency [11] | Potency [12] | Potency [13]

COc1ccc([C@@H]2CC(=O)c3c(O)cc(O[C@@H]4O[C@H](CO[C@@H]5O[C@@H](C)[C@H](O)[C@@H](O)[C@H]5O)[C@@H](O)[C@H](O)[C@H]4O)cc3O2)cc1OC
inactive: outcome [1] | Potency [2] | outcome [3] | outcome [4] | outcome [5] | Potency [6] | Potency [7] | Potency [8] | Potency [9] | Potency [10] | Potency [11] | Potency [12] | Potency [13]

O=C1O[C@H]([C@H](O)CO)C(O)=C1O
inactive: outcome [1] | Potency [2] | outcome [3] | outcome [4] | outcome [5] | outcome [15] | Potency [7] | Potency [14] | Potency [8] | Potency [9] | Potency [10] | Potency [11] | Potency [12] | Potency [13]
